{"source": "PubChem BioAssay (EPA / NIEHS)", "note": "Inconclusive results are not listed. Calls of active or inactive are those of the source. How the source made its calls: active means hit-call score of the fitted dose curve at least 0.9, where 1 is the maximum; inconclusive means response in the unintended direction; inactive means score below 0.9.", "data": [{"read-out": "ABC Transporter (ABCB11), ABCB11 (gene 8647)", "experiment": "CLD_ABCB11_48hr: CellzDirect (CLD) Gene Expression Assay for ABC Transporter (ABCB11) at 48 hours (AID 2283697)", "protocol": "CLD_48hr is a cell-based, multiplexed-readout assay that uses hepatocyte, a human liver primary cell, with measurements taken at 48 hours after chemical dosing in a 96-well plate.CLD_ABCB11_48hr is one of 16 assay component(s) measured or calculated from the CLD_48hr assay. It is designed to make measurements of mRNA induction, a form of inducible reporter, as detected with chemiluminescence signals by Quantitative Nuclease Protection Assay (qNPA) technology.Data from the assay component CLD_ABCB11_48hr was analyzed at the endpoint, CLD_ABCB11_48hr, in the positive analysis fitting direction relative to DMSO as the negative control and baseline of activity. Using a type of inducible reporter, gain-of-signal activity can be used to understand changes in the reporter gene as they relate to the gene ABCB11. Furthermore, this assay endpoint can be referred to as a primary readout. To generalize the intended target to other relatable targets, this assay endpoint is annotated to the transporter intended target family, where subfamily is ABC transporter.\nHuman hepatocyte cultures were treated daily for two consecutive days with fresh dosing solutions containing appropriate concentrations of the 320 ToxCast chemicals (chemical identities were blinded to CellzDirect and other ToxCast collaborators), vehicle control (0.2% DMSO), and positive control inducers as summarized in Table 1. Due to the large number of treatment groups and chemicals examined, the ToxCast chemicals were divided into two groups (spanning two independent cultures of hepatocytes from separate donor preparations (Hu778: ToxCast plates 1 and 2; Hu776: ToxCast plates 3 and 4). Each preparation of human hepatocyte cultures was treated with respective vehicle control, medium only control, set of six positive controls/reference chemicals for the five hepatic receptor pathways, and a subset of eight of the ToxCast chemicals (indoxacarb, pyrithiobac-sodium, norflurazon, cyhalofop-butyl, methomyl, thiram, acetochlor, and propiconazole). These replicate data, coupled with internal replicates designed within the blinded ToxCast chemical library, provided additional data to evaluate interindividual differences between hepatocyte preparations and their potential impact on chemical profiles.Cell morphology and integrity were evaluated using phase-contrast microscopy as an indicator of hepatocyte cell health (Tyson & Green, 1987). Cultures for each treatment group (i.e., media, vehicle [0.2% DMSO], positive control inducers [multiple concentrations], and the ToxCast chemicals [multiple concentrations]) were observed and cell morphology was assessed relative to vehicle control cultures at each harvest time point (0, 6, 24, or 48 h). […] Images were evaluated at the conclusion of the study to assess changes in cell integrity and account for the effects of chemical exposure on uncharacteristic changes in concentration-dependent gene expression profiles. The results from these determinations of apparent cytotoxicity were annotated (yes/no) alongside the corresponding qNPA data for reference.At the conclusion of each treatment period, hepatocyte cultures (96-well) were washed with 1 volume of HBSS, lysed by addition of 25 ul ArrayPlate lysis buffer (HTG, Tucson, AZ), and 70 ul/well of Denaturation Oil, denatured by incubation at 95C for 10 min, and frozen at approximately -70C until analysis by nuclease protection assay (qNPA) (Roberts et al., 2007). For qNPA analysis, cell lysates were thawed at 50C for approximately 30 min, qNPA probes were added, and samples were incubated at 95C for 10 min to begin the detection process by denaturing the target RNA, dissociating the duplexes and secondary structure hybridization. At the conclusion of the hybridization period, S1 nuclease reagent was added to each sample to digest all nonprotected nucleotides at 50C for 60-90 min. […]", "values": [{"smiles": "COc1nc(NC(C)C)nc(NC(C)C)n1", "outcome": "inactive"}, {"smiles": "C#CCOS(=O)OC1CCCCC1Oc1ccc(C(C)(C)C)cc1", "note": "(stereo unspecified)", "outcome": "inactive"}, {"smiles": "COc1nc(C)nc(NC(=O)NS(=O)(=O)c2ccccc2CCC(F)(F)F)n1", "outcome": "inactive"}, {"smiles": "CS/C(C)=N/OC(=O)N(C)SN(C)C(=O)O/N=C(\\C)SC", "outcome": "inactive"}, {"smiles": "CCON=C(CC)C1=C(O)CC(c2c(C)cc(C)cc2C)CC1=O", "note": "(stereo unspecified)", "outcome": "inactive"}, {"smiles": "COC(=O)C=C(C)OP(=O)(OC)OC", "outcome": "inactive"}, {"smiles": "CC(C)(C)c1ccc(CSc2cnn(C(C)(C)C)c(=O)c2Cl)cc1", "outcome": "inactive"}, {"smiles": "Oc1ccccc1-c1ccccc1", "outcome": "inactive"}, {"smiles": "COc1nc(C)nc(NC(=O)NS(=O)(=O)c2ccccc2Cl)n1", "outcome": "inactive"}, {"smiles": "Cc1c(F)c(F)c(COC(=O)C2C(/C=C(\\Cl)C(F)(F)F)C2(C)C)c(F)c1F", "note": "(stereo unspecified)", "outcome": "inactive"}, {"smiles": "COC(=O)c1ccccc1C(=O)OC", "outcome": "inactive"}, {"smiles": "COC(=O)C(C)Oc1ccc(Oc2ccc(Cl)cc2Cl)cc1", "note": "(stereo unspecified)", "outcome": "inactive"}, {"smiles": "CCc1nn(C)c(C(=O)NCc2ccc(C(C)(C)C)cc2)c1Cl", "AC50": "37 µM (active)"}, {"smiles": "COC(=O)N(OC)c1ccccc1COc1ccn(-c2ccc(Cl)cc2)n1", "AC50": "35.7 µM (active)"}, {"smiles": "CN(C)C(=S)SSC(=S)N(C)C", "outcome": "inactive"}, {"smiles": "O=C(O)c1nc(Cl)ccc1Cl", "AC50": "6.55 µM (active)"}]}]}
